Experimental findings from ChEMBL document CHEMBL3988442, “University of Dundee, Small-Polar-MMV Screening Library” (2021) are described below.

For some of these results: Potency and affinity values are given separately.

Set-up in all cases: scale not given: direction of the effect not stated beside the values
Assay [1] has as its target Protein translocase subunit SecA (Escherichia coli (strain K12)) (UniProt P10408). As to the kind of experiment: Assay to Identify E. coli SecA ATPase Inhibitors. It counts as functional. The conditions noted are these: 30 µM.
Assay [2] has as its target T1, Ubiquitin-activating enzyme e1, putative (Leishmania donovani (strain BPK282A1)) (UniProt E9BSI1).
T1 sequence (whole entry): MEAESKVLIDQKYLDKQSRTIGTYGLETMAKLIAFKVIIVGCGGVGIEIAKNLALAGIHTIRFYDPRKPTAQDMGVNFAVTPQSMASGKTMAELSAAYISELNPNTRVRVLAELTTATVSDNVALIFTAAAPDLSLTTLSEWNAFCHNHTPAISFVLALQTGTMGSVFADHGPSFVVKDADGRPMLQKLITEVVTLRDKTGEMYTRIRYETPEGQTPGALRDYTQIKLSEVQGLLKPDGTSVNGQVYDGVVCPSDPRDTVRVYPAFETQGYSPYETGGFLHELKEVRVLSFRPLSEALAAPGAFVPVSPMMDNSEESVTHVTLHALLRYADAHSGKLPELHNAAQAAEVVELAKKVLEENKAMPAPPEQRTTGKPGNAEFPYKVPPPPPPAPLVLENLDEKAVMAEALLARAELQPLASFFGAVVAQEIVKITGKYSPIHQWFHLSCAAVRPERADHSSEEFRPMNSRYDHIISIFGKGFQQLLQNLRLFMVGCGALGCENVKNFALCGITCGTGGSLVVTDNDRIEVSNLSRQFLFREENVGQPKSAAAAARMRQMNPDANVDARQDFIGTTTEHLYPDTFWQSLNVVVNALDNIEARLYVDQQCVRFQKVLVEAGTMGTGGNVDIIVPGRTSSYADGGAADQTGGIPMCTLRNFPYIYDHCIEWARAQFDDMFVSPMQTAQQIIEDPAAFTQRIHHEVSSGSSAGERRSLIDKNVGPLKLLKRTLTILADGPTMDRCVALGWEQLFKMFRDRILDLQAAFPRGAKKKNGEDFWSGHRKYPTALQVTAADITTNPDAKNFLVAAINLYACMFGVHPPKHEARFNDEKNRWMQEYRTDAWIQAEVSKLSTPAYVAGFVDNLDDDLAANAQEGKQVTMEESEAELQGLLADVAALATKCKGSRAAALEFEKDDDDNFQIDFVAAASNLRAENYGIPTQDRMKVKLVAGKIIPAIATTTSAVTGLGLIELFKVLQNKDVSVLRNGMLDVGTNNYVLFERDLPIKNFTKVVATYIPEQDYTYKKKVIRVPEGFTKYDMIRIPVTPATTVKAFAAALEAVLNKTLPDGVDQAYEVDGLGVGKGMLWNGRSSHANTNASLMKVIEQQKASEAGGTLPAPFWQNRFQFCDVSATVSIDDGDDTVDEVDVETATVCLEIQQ
As to the kind of experiment: Leishmania donovani Ubiquitin Activating Enzyme (LdE1). The conditions noted are these: 30 µM. It is filed as functional.

The target in assay [3] is AMP-activated protein kinase, AMPK (Homo sapiens) (UniProt P54646+O43741+P54619+Q9UGJ0+Q9Y478+Q13131+Q9UGI9). In words: AMP-dependent Kinase enzyme assay. An in vitro enzyme assay that detects ADP turnover that is directly proportional to AMPK activity. This uses naive AMPK that is activated during the assay with MK-8722. Conditions: 30 µM. It is filed as functional.
Assay [4] concerns the target Sialic acid-binding Ig-like lectin 9 (Homo sapiens) (UniProt Q9Y336). In words: Hs-Siglec9 ALPHAscreen SOP 20170721. The conditions noted are these: 10 µM. On the technique in general: In Alpha technology, singlet oxygen from a donor bead excites a nearby acceptor bead.
The test system of another assay is Trypanosoma cruzi. In words: Trypanosoma cruzi phosphomannomutase and mannose-1-phosphate guanylyltransferase assay. Conditions: 10 µM. It is filed as functional.
Assay [5] concerns the target T2, Arginase-2, mitochondrial (Homo sapiens) (UniProt P78540).
T2 sequence (whole entry): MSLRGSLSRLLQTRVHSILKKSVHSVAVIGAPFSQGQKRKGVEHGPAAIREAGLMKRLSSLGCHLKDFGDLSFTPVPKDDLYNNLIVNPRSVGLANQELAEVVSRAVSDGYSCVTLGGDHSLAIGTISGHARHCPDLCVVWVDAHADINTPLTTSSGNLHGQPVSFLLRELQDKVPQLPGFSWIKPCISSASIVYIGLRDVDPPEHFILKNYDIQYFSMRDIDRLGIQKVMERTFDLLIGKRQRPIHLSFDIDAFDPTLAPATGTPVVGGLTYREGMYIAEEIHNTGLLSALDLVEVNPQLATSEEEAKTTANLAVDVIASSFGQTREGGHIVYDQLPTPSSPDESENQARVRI
In words: in vitro enzyme assay to detect the production of urea directly proportional to the activity of Arginase II. Note: in the data most compounds retested in dose-response had high values. It counts as functional. Conditions: 33.3 µM.

In assay [6] the target is T3, Proteasome subunit beta (Trypanosoma cruzi) (UniProt O96673).
T3 sequence (whole entry): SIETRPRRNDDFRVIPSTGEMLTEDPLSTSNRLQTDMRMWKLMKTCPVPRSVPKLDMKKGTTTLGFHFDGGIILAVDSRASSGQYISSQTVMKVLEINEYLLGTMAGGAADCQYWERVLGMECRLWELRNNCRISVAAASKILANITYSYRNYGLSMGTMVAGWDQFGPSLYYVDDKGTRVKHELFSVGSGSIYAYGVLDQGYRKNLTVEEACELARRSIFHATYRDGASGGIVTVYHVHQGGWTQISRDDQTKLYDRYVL
As to the kind of experiment: Trypanosoma cruzi proteasome chymotrypsin-like activity (TcProtChymo) assay. Note: in the data most compounds retested in dose-response had high values. It is filed as functional. The conditions noted are these: 9.37 µM.

The species named for a further assay is Homo sapiens. In words: To identify inhibition of the IFN signalling (Jak-Stat) pathway via expression of an eGFP reporter gene under the control of an IFN-stimulated response element (ISRE) containing MxA promoter. Conditions: 30 µM. It counts as functional. On the technique in general: Reporter assays use an easily measured gene product as a stand-in for the process of interest.

Assay [7] addresses T4, Tyrosyl-tRNA synthetase, putative (Trypanosoma cruzi (strain CL Brener)) (UniProt Q4DSP6).
T4 sequence (whole entry): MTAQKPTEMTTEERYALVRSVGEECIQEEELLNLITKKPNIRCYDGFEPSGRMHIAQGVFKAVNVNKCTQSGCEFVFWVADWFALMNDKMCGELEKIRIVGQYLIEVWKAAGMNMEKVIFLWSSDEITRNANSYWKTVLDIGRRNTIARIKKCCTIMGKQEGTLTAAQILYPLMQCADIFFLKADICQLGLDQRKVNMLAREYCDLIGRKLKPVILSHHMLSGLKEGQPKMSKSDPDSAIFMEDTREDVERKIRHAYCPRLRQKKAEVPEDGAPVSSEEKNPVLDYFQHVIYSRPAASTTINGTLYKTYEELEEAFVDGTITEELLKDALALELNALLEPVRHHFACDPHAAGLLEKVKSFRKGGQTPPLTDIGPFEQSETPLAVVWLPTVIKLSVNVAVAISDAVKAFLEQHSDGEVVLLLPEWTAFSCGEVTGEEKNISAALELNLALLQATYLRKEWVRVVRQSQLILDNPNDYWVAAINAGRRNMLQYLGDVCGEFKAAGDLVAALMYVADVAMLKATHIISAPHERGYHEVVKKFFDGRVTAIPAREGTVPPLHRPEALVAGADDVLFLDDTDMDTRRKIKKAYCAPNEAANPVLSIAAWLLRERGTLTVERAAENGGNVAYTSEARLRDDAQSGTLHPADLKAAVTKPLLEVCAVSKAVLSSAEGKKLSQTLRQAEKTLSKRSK
As to the kind of experiment: Trypanosoma cruzi tyrosyl tRNA synthetase (TcYRS) _High Tyrosine SOP. Note: in the data most compounds retested in dose-response had high values. It counts as functional. Conditions: 30 µM.

Assay [8] concerns the target T4, Tyrosyl-tRNA synthetase, putative (Trypanosoma cruzi (strain CL Brener)). As to the kind of experiment: Trypanosoma cruzi tyrosyl tRNA synthetase (TcYRS) SOP. The conditions noted are these: 30 µM. It counts as functional.
Assay [9] addresses Chromo domain-containing protein 1 (Saccharomyces cerevisiae (strain ATCC 204508 / S288c) (Baker's yeast)) (UniProt P32657). In words: ScCHD-1 Enzyme Inhibition Assay. Note: in the data most compounds retested in dose-response had high values. It is filed as functional. Conditions: 30 µM.

Sequence of Protein translocase subunit SecA (Escherichia coli (strain K12)) (P10408 whole entry): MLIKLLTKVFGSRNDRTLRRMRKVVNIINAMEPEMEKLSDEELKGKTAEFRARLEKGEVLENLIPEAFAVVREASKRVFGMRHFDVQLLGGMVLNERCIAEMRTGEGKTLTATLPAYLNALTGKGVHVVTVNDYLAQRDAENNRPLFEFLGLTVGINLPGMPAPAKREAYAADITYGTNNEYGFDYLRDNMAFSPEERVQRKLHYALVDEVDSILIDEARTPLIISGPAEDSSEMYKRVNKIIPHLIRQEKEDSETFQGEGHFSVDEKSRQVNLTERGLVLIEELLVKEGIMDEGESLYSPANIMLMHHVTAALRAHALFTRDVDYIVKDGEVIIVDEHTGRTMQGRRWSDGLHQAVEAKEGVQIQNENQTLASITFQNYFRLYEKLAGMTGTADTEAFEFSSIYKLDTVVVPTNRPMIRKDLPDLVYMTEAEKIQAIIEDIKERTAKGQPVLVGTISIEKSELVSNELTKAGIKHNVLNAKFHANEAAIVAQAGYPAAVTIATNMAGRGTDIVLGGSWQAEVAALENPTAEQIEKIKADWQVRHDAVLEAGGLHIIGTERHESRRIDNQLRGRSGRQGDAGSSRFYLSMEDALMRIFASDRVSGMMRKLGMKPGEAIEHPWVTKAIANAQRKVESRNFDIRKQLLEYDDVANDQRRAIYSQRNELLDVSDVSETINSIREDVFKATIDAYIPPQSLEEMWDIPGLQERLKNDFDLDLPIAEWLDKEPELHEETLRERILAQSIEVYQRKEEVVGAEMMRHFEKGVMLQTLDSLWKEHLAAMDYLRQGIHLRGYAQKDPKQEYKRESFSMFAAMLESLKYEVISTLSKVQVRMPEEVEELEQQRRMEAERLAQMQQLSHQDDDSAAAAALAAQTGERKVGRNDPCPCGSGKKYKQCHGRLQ
Sequence of Chromo domain-containing protein 1 (Saccharomyces cerevisiae (strain ATCC 204508 / S288c) (Baker's yeast)) (P32657 whole entry, the tested form may be a part): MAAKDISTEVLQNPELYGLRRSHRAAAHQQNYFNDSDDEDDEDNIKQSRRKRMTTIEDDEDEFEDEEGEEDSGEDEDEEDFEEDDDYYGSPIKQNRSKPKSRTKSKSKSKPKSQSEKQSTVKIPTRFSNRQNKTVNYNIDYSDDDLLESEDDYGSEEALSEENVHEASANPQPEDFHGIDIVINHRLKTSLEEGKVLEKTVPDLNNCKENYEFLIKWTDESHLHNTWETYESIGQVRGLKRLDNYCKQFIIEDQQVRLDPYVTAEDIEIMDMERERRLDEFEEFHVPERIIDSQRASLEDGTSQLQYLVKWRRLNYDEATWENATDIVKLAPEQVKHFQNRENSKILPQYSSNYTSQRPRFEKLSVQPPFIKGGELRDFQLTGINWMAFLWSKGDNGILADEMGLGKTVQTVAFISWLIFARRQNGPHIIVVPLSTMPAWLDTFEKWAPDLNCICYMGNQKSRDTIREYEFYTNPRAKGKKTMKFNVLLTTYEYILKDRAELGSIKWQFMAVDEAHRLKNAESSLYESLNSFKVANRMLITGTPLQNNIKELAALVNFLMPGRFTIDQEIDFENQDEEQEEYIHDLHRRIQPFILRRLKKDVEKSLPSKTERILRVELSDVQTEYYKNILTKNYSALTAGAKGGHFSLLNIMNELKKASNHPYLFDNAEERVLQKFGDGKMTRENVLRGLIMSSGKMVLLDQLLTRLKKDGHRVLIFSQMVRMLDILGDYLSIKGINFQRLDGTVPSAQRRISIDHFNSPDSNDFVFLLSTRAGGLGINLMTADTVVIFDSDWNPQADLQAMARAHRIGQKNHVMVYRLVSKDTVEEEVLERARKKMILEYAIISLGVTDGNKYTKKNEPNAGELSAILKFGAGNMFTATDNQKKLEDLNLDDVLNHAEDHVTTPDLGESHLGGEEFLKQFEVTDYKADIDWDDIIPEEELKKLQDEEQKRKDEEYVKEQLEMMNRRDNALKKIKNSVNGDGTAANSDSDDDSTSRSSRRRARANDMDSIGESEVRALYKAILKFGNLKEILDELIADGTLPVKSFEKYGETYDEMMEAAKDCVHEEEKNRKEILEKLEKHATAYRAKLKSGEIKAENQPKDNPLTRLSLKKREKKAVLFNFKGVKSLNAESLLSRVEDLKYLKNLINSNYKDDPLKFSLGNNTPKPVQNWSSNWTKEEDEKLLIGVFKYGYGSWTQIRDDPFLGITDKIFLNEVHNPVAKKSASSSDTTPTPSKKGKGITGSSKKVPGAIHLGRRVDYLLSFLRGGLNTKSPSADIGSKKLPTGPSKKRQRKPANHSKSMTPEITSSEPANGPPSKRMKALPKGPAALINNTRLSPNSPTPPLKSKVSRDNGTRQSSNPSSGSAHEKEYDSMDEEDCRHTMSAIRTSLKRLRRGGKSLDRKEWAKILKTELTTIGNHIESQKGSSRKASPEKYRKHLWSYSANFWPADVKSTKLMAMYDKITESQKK
Sequence of Sialic acid-binding Ig-like lectin 9 (Homo sapiens) (Q9Y336 whole entry): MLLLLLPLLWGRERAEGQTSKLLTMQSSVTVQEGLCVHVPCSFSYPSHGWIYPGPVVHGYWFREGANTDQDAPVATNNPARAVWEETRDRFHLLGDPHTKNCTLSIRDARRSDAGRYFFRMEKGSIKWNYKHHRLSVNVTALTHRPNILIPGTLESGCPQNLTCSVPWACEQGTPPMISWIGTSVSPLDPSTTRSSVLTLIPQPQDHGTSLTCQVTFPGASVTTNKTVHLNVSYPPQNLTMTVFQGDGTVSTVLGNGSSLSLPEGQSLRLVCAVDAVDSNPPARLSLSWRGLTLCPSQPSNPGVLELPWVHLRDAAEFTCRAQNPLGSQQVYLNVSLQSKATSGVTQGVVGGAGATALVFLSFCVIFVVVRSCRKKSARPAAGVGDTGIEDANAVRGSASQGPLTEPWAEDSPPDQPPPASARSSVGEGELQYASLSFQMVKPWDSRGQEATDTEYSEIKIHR

With `COCCCn1c(CN2CCCC(O)C2)cnc1S(=O)(=O)C1CCCC1` (stereo unspecified), the Percent Effect is -5.06% in assay [1]; 10.4% in assay [2]; -2.5% in assay [3]; 10.5% in [4]; 4.62% in the assay with Trypanosoma cruzi; -85.5% in assay [5]. Besides, the Percent Effect in [6] is 3.99%; in the assay filed under Homo sapiens, -9.18%; in assay [7], 3.23%; in [8] it was 11.1%; in assay [9], -11%.

Take `CN(Cc1ccco1)C(=O)[C@H]1CSCN1C(=O)OC(C)(C)C`: the Percent Effect is -4.45% in [1]; 15.8% in [2]; -5.01% in [3]; 13.2% in assay [4]; 5.7% in the assay on Trypanosoma cruzi; -4.32% in [5]. The Percent Effect was 8.21% in assay [6]; -0.327% in the assay listed under Homo sapiens; 4.43% in assay [7]; 13.6% in assay [8]; -3.35% in assay [9].

With `c1ccc(CCN2CCOC(Cn3cccn3)C2)nc1` (stereo unspecified), the Percent Effect in [1] was -6.2%; in assay [2] it was 5.2%; in assay [3] it was -1.28%; in [4], 6.84%; in the assay with Trypanosoma cruzi, 7.54%; in assay [5], 1.05%. The Percent Effect in assay [6] is 3.15%; in the assay listed under Homo sapiens it was 5.5%; in assay [7], 3.81%; in assay [8] it was 11.8%; in assay [9] it was -7.53%.

Consider `Cc1ncsc1CN1C[C@@H]2COC[C@]2(C(=O)NCC2CC2)C1`, for which the Percent Effect in [1] was -0.435%; in assay [2] it was 0%; in assay [3], 8.5%; in assay [4], 2.51%; in the assay with Trypanosoma cruzi it was -4.33%; in assay [5], 5.83%. Moreover, the Percent Effect is -1.15% in assay [6]; 25.1% in the assay filed under Homo sapiens; 2.13% in assay [7]; 1.28% in assay [8]; 10.8% in assay [9].

On to `CN(Cc1cnn(C)c1)C(=O)NC1CCS(=O)(=O)C1` (stereo unspecified), for which the Percent Effect is 0.0061% in [1]; 4.17% in assay [2]; -12.4% in assay [3]; -0.91% in assay [4]; 5.15% with Trypanosoma cruzi; -0.442% in assay [5]. Also, the Percent Effect in [6] is 20.5%; in the assay listed under Homo sapiens, 6.03%; in assay [7], 4.21%; in assay [8], 7.69%; in [9], -2.71%.

Consider `CCOCCCNC(=O)c1cc(C(C)C)nc(N2CCCCCC2)n1`, for which the Percent Effect in assay [1] is 0.305%; in assay [2] it was -12%; in assay [3], 4.38%; in assay [4], -7.72%; in the assay on Trypanosoma cruzi, -5.5%; in assay [5], -16%. The Percent Effect in assay [6] was 16.3%; in the assay filed under Homo sapiens it was 17%; in assay [7], 10.6%; in [8], 12.8%; in assay [9] it was -11.2%.

Take `CSCC(CCO)NC(=O)Nc1cc(Br)ccc1C` (stereo unspecified): the Percent Effect was 0.198% in assay [1]; 5.48% in assay [2]; 11.7% in assay [3]; 4.67% in assay [4]; 2.35% in the assay with Trypanosoma cruzi; 4.09% in assay [5]. Further, the Percent Effect in assay [6] is 15.6%; in the assay listed under Homo sapiens, -12%; in assay [7] it was 1.07%; in assay [8], 5%; in [9], 106%.

On to `COc1ncccc1C(=O)NCC(C)Oc1cccnc1` (stereo unspecified), for which the Percent Effect in [1] was -3.65%; in [2], 5.41%; in [3], 1.52%; in [4], 2.58%; with Trypanosoma cruzi, 0.386%; in assay [5], 1.91%. In addition, the Percent Effect in [6] was 4.83%; in the assay filed under Homo sapiens, -3.73%; in assay [7], 6.88%; in [8] it was 12.2%; in assay [9], -3.26%.

For `Cc1cc(C)c(CNC(=O)NCC2CCCN2C)c(=O)[nH]1` (stereo unspecified), the Percent Effect was -7.62% in [1]; 2.63% in [2]; -1.76% in assay [3]; 2.1% in [4]; -4.89% in the assay on Trypanosoma cruzi; -2.68% in assay [5]. The Percent Effect is 4.84% in assay [6]; 25.4% in the assay listed under Homo sapiens; -4.41% in assay [7]; -2.44% in assay [8]; -2.8% in assay [9].

For `c1cc2n(n1)CC(CNCc1ccc(OCC3CC3)nc1)CN2` (stereo unspecified), the Percent Effect in [1] was -1.23%; in assay [2], 20.8%; in [3], 11.1%; in assay [4] it was 4.04%; in the assay with Trypanosoma cruzi, 7.68%; in assay [5], 0.356%. The Percent Effect in [6] was 3.04%; in the assay listed under Homo sapiens it was -0.525%; in [7] it was 13.6%; in assay [8], 24.4%; in [9], -9.69%.

As to `CCOc1ncccc1C(=O)N1CCCCC1c1nccs1` (stereo unspecified), the Percent Effect in assay [1] was -4.08%; in assay [2] it was 2.7%; in assay [3] it was -17.5%; in [4], 15.7%; with Trypanosoma cruzi, 2.55%; in assay [5], -7.62%. Also, the Percent Effect in assay [6] is -2.7%; in the assay listed under Homo sapiens, 10.1%; in assay [7], 4.43%; in assay [8] it was 11.1%; in [9], -9.25%.
